Records with an inconclusive call do not appear. Activity calls are given as the source filed them. How the source made its calls, unless noted: active means hit-call score of the fitted dose curve at least 0.9, where 1 is the maximum; inactive means score below 0.9.

Read-out in experiment [1]: Nuclear factor erythroid 2-related factor 2 (Homo sapiens) (UniProt Q16236)
Briefly: LTEA_HepaRG_NFE2L2: Life Technologies and Expression Analysis (LTEA) Assay for Nuclear factor erythroid 2-related factor 2 (NFE2L2) Transcription Factor using HepaRG (AID 2283527).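 On outcome: TaqMan qRT-PCR transcript level normalised to ACTB GAPDH and POLR2A housekeeping genes.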 To be noted: mRNA level, 48 h; actives raise or lower the signal. An outline of the steps: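 Differentiated human HepaRG cells in serum-free induction medium were exposed for 48 h to eight concentrations (top 100 uM, half-log dilutions, 0.5% DMSO), in duplicate. NFE2L2 mRNA was quantified by TaqMan qRT-PCR, normalized to ACTB, GAPDH and POLR2A, with bidirectional fitting versus DMSO.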

Read-out in experiment [2]: succinate dehydrogenase complex iron sulfur subunit B (SDHB), SDHB (gene 6390)
The experiment in a line: LTEA_HepaRG_SDHB: Life Technologies and Expression Analysis (LTEA) Assay for succinate dehydrogenase complex iron sulfur subunit B (SDHB) using HepaRG (AID 2283528). To be noted: mRNA level, 48 h; actives raise or lower the signal. An outline of the steps: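 HepaRG cells (~100,000/well, plated 48 h) exposed in duplicate for 48 h in serum-free induction medium to 8-point half-log series from 100 uM in 0.5% DMSO; mRNA by qRT-PCR normalised to ACTB, GAPDH, POLR2A; bidirectional fit versus DMSO.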

Read-out in experiment [3]: Signal transducer and activator of transcription 3 (Homo sapiens) (UniProt P40763)
Briefly: LTEA_HepaRG_STAT3: Life Technologies and Expression Analysis (LTEA) Assay for Signal transducer and activator of transcription (STAT3) using HepaRG (AID 2283529). To be noted: mRNA level, 48 h; actives raise or lower the signal. An outline of the steps:
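Differentiated human HepaRG cells in serum-free induction medium were exposed in duplicate for 48 h to eight half-log concentrations up to 100 uM in 0.5% DMSO. STAT3 mRNA was quantified by TaqMan qRT-PCR, normalized to ACTB, GAPDH and POLR2A, and fitted bidirectionally against DMSO.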

Read-out in experiment [4]: solute carrier (SLCO1B1), SLCO1B1 (gene 10599)
The experiment in a line: LTEA_HepaRG_SLCO1B1: Life Technologies and Expression Analysis (LTEA) Assay for solute carrier (SLCO1B1) using HepaRG (AID 2283530). To be noted: mRNA level, 48 h; actives raise or lower the signal. An outline of the steps: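 Gain or loss of SLCO1B1 mRNA is fitted against the 0.5% DMSO vehicle in human HepaRG liver cells treated 48 h at up to 100 uM in half-log steps. Expression comes from qRT-PCR normalized to endogenous controls.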

Read-out in experiment [5]: Transforming Growth Factor (TGFA), TGFA (gene 7039)
Briefly: LTEA_HepaRG_TGFA: Life Technologies and Expression Analysis (LTEA) Assay for Transforming Growth Factor (TGFA) using HepaRG (AID 2283532). To be noted: mRNA level, 48 h; actives raise or lower the signal. An outline of the steps:
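Differentiated human HepaRG cells, plated 48 h then switched to serum-free induction medium, were exposed in duplicate for 48 h to 8-point half-log series from 100 uM in 0.5% DMSO. TGFA mRNA measured by qRT-PCR, normalized to ACTB/GAPDH/POLR2A, bidirectional fit versus DMSO.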

Read-out in a further experiment: TIMP1, TIMP1 (gene 7076)
The experiment in a line: LTEA_HepaRG_TIMP1: Life Technologies and Expression Analysis (LTEA) Assay for TIMP1 using HepaRG (AID 2283534). To be noted: mRNA level, 48 h; actives raise or lower the signal. An outline of the steps:
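We dosed human liver HepaRG cultures for 48 hours with up to 100 uM test chemical and measured TIMP1 expression by qRT-PCR. Activity in either direction is fitted relative to the 0.5% DMSO vehicle.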

Read-out in experiment [6]: Tumor necrosis factor receptor 1 (TNFRSF1A), TNFRSF1A (gene 7132)
The experiment in a line: LTEA_HepaRG_TNFRSF1A: Life Technologies and Expression Analysis (LTEA) Assay for Tumor necrosis factor receptor 1 (TNFRSF1A) using HepaRG (AID 2283535). To be noted: mRNA level, 48 h; actives raise or lower the signal. An outline of the steps: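 Expression of TNFRSF1A in human HepaRG liver cells was measured by qRT-PCR 48 h after chemical dosing (maximum 100 uM). Bidirectional curve fitting used 0.5% DMSO as baseline.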

Read-out in experiment [7]: Thyroid Hormone Responsive (THRSP), THRSP (gene 7069)
The experiment in a line: LTEA_HepaRG_THRSP: Life Technologies and Expression Analysis (LTEA) Assay for Thyroid Hormone Responsive (THRSP) using HepaRG (AID 2283536). To be noted: mRNA level, 48 h; actives raise or lower the signal. An outline of the steps:
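Differentiated human HepaRG cells were exposed in duplicate for 48 h in serum-free induction medium to eight concentrations (top 100 uM, half-log steps, 0.5% DMSO). Expression was quantified by TaqMan qRT-PCR, normalized to ACTB, GAPDH and POLR2A, with bidirectional fitting against DMSO.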

Read-out in experiment [8]: Cellular tumor antigen p53 (Homo sapiens) (UniProt P04637)
Briefly: LTEA_HepaRG_TP53: Life Technologies and Expression Analysis (LTEA) Assay for Tumor Protein P53 (TP53) using HepaRG (AID 2283537). The following applies: mRNA level, 48 h; actives raise or lower the signal. An outline of the steps: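 Differentiated HepaRG cells in serum-free induction medium exposed 48 h in duplicate to 8 half-log concentrations, top 100 uM, 0.5% DMSO. TP53 mRNA by TaqMan qRT-PCR (Fluidigm), normalized to ACTB, GAPDH, POLR2A; fitted bidirectionally versus DMSO.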

Read-out in experiment [9]: UDP glucuronosyltransferase (UGT1A1), UGT1A1 (gene 54658)
Briefly: LTEA_HepaRG_UGT1A1: Life Technologies and Expression Analysis (LTEA) Assay for UDP glucuronosyltransferase (UGT1A1) using HepaRG (AID 2283538). The following applies: mRNA level, 48 h; actives raise or lower the signal. An outline of the steps: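 HepaRG cells, 0.5% DMSO vehicle, 48 h exposure in serum-free induction medium to 8-point half-log series topping at 100 uM, in duplicate. UGT1A1 mRNA by Fluidigm qRT-PCR, normalized to ACTB/GAPDH/POLR2A; bidirectional fit versus DMSO.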

Read-out in experiment [10]: UDP glucuronosyltransferase (UGT1A6), UGT1A6 (gene 54578)
Briefly: LTEA_HepaRG_UGT1A6: Life Technologies and Expression Analysis (LTEA) Assay for UDP glucuronosyltransferase (UGT1A6) using HepaRG (AID 2283539). To be noted: mRNA level, 48 h; actives raise or lower the signal. An outline of the steps:
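Endpoint is UGT1A6 transcript induction or loss in a human liver cell line, quantified by TaqMan qRT-PCR 48 h after dosing. Concentrations ran from 100 uM downward in half-log steps in 0.5% DMSO; activity was fitted in both directions versus vehicle.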

Read-out in experiment [11]: X-box binding protein 1 (XBP1), XBP1 (gene 7494)
The experiment in a line: LTEA_HepaRG_XBP1: Life Technologies and Expression Analysis (LTEA) Assay for X-box binding protein 1 (XBP1) using HepaRG (AID 2283540). To be noted: mRNA level, 48 h; actives raise or lower the signal. An outline of the steps:
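Human HepaRG monolayers receive test chemical for 48 h across an eight-point half-log series starting at 100 uM. XBP1 mRNA gain or loss is scored against DMSO by qRT-PCR.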

Experiment [12] can be described thus: LTEA_HepaRG_LDH_cytotoxicity: Cytotoxicity Assessment in the Life Technologies and Expression Analysis (LTEA) Assay (AID 2283563; active means hit-call score of the fitted dose curve at least 0.9, where 1 is the maximum). An outline of the steps:
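Human HepaRG hepatic cells are treated with test chemicals for 48 h at up to 100 uM in 0.5% DMSO. Cytotoxicity is scored from medium LDH against the vehicle control.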

A short description of experiment [13]: TOX21_p53_BLA_p2_viability: Viability Assessment in the Tox21 HCT-116 p53 Agonism Beta-lactamase Assay, Phase 2 (AID 2283591; active means hit-call score of the fitted dose curve at least 0.9, where 1 is the maximum;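 further: compound exposure lasted 16 h at 37 °C; actives lower the ATP signal meaning cytotoxicity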). An outline of the steps:
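HCT-116 p53-bla cells (4000/well) rested 5 h at 37C, then received compounds in DMSO (217-fold dilution) for 16 h at 37C, 5% CO2. After the CCF4 read, CellTiter-Glo was added; ATP luminescence was read after 30 min at room temperature.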

The target in experiment [14] is Cellular tumor antigen p53 (Homo sapiens) (UniProt P04637). The experiment in a line: TOX21_p53_BLA_p2_ratio: Tox21 HCT-116 p53 Agonism Beta-lactamase Assay, Ratio, Phase 2 (AID 2283592; active means hit-call score of the fitted dose curve at least 0.9, where 1 is the maximum). An outline of the steps:
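An inducible beta-lactamase reporter in HCT116 cells signals p53 pathway activation. After 16 h chemical exposure at 37C, cells load CCF4-AM substrate for 2 h at room temperature; activity is the cleaved/uncleaved emission ratio relative to DMSO.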

Experiment [15] can be described thus: TOX21_p53_BLA_p3_viability: Viability Assessment in the Tox21 HCT-116 p53 Agonism Beta-lactamase Assay, Phase 3 (AID 2283593; active means hit-call score of the fitted dose curve at least 0.9, where 1 is the maximum;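 further: cells exposed to compound for 16 h before reading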). An outline of the steps: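 HCT-116 cells (4000/well) rested 5 h at 37C, then got DMSO compounds by pin tool (217-fold dilution) for 16 h at 37C, 5% CO2. After the bla read, CellTiter-Glo was added and luminescence read at 30 min, room temperature.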

Experiment [16] concerns the target Cellular tumor antigen p53 (Homo sapiens) (UniProt P04637). Briefly: TOX21_p53_BLA_p3_ratio: Tox21 HCT-116 p53 Agonism Beta-lactamase Assay, Ratio, Phase 3 (AID 2283596; active means hit-call score of the fitted dose curve at least 0.9, where 1 is the maximum). An outline of the steps: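 HCT116 p53-bla cells (4000/well) given compound in DMSO (217-fold dilution) after 5 h, incubated 16 h at 37C. CCF4-AM substrate 2 h at room temperature; 460/530 nm emission ratio, gain fitted against DMSO.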

Read-out in experiment [17]: Transforming Growth Factor (TGFB1), TGFB1 (gene 7040)
The experiment in a line: LTEA_HepaRG_TGFB1: Life Technologies and Expression Analysis (LTEA) Assay for Transforming Growth Factor (TGFB1) Transporter using HepaRG (AID 2283533). To be noted: mRNA level, 48 h; actives raise or lower the signal. An outline of the steps:
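Expression change of TGFB1 in human HepaRG cells is measured after a 48 h chemical exposure, up to 100 uM in 0.5% DMSO vehicle. Curves are fitted in both directions relative to the DMSO baseline.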

A short description of experiment [18]: ATG_XTT_Cytotoxicity: Cytotoxicity Assessment in the Attagene TRANS-FACTORIAL HepG2 Assay (AID 2283584; active means hit-call score of the fitted dose curve at least 0.9, where 1 is the maximum). An outline of the steps:
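Transfect HepG2 with GAL4-UAS reporter units, dose compound, incubate 24 h, then measure viable cell number by XTT. Fit concentration response against DMSO baseline.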

Signal transducer and activator of transcription 3 (Homo sapiens), sequence (P40763 whole entry, looked up): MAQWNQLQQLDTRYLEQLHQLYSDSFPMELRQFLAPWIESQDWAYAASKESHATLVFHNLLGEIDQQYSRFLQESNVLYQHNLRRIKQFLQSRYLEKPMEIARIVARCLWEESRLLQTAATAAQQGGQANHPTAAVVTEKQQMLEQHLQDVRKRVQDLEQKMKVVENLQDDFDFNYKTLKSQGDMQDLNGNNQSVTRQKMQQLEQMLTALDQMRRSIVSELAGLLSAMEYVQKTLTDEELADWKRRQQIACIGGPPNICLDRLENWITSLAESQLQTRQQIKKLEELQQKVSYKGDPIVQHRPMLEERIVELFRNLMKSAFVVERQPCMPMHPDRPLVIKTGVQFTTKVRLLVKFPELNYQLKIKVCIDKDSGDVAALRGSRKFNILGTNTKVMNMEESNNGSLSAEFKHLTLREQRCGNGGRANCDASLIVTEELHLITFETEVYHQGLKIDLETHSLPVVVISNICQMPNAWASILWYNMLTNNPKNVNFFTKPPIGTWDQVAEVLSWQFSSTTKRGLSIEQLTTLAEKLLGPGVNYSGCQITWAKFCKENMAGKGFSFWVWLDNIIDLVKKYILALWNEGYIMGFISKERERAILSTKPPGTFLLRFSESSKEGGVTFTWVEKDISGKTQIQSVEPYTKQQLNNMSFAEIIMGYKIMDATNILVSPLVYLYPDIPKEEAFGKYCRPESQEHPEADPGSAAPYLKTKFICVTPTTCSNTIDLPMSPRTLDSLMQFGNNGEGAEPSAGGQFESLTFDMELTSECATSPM
Nuclear factor erythroid 2-related factor 2 (Homo sapiens), sequence (Q16236 whole entry, looked up): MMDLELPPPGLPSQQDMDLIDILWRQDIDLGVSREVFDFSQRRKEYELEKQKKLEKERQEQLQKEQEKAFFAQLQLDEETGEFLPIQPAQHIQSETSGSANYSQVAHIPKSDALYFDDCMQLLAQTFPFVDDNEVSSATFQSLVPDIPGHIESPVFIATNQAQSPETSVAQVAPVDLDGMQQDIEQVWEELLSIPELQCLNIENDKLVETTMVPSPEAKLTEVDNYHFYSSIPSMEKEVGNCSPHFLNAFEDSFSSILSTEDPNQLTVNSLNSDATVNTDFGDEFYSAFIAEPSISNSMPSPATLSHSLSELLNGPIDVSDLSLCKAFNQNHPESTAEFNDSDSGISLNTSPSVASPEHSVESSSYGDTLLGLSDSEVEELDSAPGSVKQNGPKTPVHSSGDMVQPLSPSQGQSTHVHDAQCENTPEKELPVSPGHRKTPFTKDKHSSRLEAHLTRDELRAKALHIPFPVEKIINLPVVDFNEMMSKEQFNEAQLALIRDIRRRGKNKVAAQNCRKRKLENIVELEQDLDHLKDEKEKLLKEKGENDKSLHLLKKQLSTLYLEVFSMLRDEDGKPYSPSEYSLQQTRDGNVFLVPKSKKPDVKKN
Cellular tumor antigen p53 (Homo sapiens), sequence (P04637 whole entry, looked up): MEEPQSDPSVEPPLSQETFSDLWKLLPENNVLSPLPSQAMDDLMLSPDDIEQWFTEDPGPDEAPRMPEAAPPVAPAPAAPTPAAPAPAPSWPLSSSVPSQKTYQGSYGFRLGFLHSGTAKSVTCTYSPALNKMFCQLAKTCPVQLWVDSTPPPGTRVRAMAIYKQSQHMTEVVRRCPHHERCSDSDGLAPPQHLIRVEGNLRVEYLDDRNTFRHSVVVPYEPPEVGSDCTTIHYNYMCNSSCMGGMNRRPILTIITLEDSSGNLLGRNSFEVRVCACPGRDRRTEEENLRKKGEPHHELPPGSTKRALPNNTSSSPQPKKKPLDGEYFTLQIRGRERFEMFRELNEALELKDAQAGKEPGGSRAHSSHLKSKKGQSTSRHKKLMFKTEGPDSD

For the compound `O=C1c2c(O)cccc2Cc2cccc(O)c21`, the outcome in experiment [1] is “inactive”; in experiment [2], “inactive”; in [3] it was “inactive”; in [4], “inactive”; in experiment [5], “inactive”; with TIMP1, TIMP1 (gene 7076), “inactive”. Also, the result in experiment [6], in experiment [7], in experiment [8], in experiment [9], in [10] and in experiment [11] was inactive. The compound was classed as inactive in experiment [12], in experiment [13], in experiment [14], in experiment [15] and in [16].

Turning to `CC(C)NCC(O)c1ccc(O)c(O)c1` (stereo not drawn), the AC50 in experiment [1] is 200 nM (active); in experiment [4], 136 nM (active); in experiment [9] it was 111 nM (active). The compound was classed as inactive in experiment [2], in experiment [3], in experiment [5], in [17], in [6] and in experiment [10].

With `C/C=C/c1ccc(OC)cc1`, the compound was classed as inactive in [1], in experiment [2], in experiment [3], in experiment [4], in experiment [5] and in [17]. The outcome is “inactive” in the experiment with TIMP1, TIMP1 (gene 7076); “inactive” in experiment [6]; “inactive” in [9]; “inactive” in experiment [10]; “inactive” in experiment [11]; “inactive” in [12].

Take `CCCCCCCCCCCCCCOS(=O)(=O)O`: the outcome in experiment [1] was “inactive”; in experiment [3], “inactive”; in experiment [4], “inactive”; in [5], “inactive”; in [17], “inactive”; with TIMP1, TIMP1 (gene 7076) it was “inactive”. For the same compound, the call in [6], in experiment [7], in [8], in [9], in experiment [10] and in experiment [11] was inactive. Also, the outcome in experiment [12], in [18], in [14], in experiment [15] and in experiment [16] was inactive. Besides, the AC50 in experiment [13] was 74200 nM (active).

On to `O=C(Oc1ccccc1)c1cccc(C(=O)Oc2ccccc2)c1`, for which the outcome in experiment [1] was “inactive”; in experiment [3] it was “inactive”; in [4], “inactive”; in experiment [5], “inactive”; in experiment [17] it was “inactive”; with TIMP1, TIMP1 (gene 7076), “inactive”. For the same compound, the compound was called inactive in [6], in [7], in experiment [9], in experiment [10], in experiment [11] and in experiment [12].

For the origin of these results see PubChem BioAssay (EPA / NIEHS).
